Experimental data: PubChem BioAssay (NCATS)
Records with an inconclusive call do not appear. Entries that show only a call come without a potency. Active and inactive are the calls of the source. The call rests on the fitted dose curve; in most records, active means well fitted inhibition curve with a large enough effect; inconclusive means small, poorly fitted or top-dose-only effect; inactive means flat fitted curve, though single readings scatter.

Key:
Test in all cases: qHTS profiling for inhibitors of Plasmodium falciparum proliferation (AID 504749); further: nearly all actives have a fitted effect of over 60% in size
Conditions in all cases: P. falciparum in erythrocytes, SYBR Green DNA, 72 h; series mostly up to 28.7 µM
CP191 = tested on: CP191
Method in brief: (§1)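 Quantitative HTS: compounds pinned into medium, infected erythrocytes added (0.3% parasitemia, 2.5% hematocrit), 72 h culture at 37 C under 5% CO2. Saponin/Triton lysis with SYBR Green I, overnight RT, then fluorescence read.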

CP192 = tested on: CP192
Method in brief: as §1

CP194 = tested on: CP194
Method in brief: as §1

CP201 = tested on: CP201
Method in brief: as §1

CP203 = tested on: CP203
Method in brief: as §1

CP211 = tested on: CP211
Method in brief: as §1

CP215 = tested on: CP215
Method in brief: as §1

CP217 = tested on: CP217
Method in brief: as §1

CP237 = tested on: CP237
Method in brief: as §1

CP238 = tested on: CP238
Method in brief: as §1
Potency means the concentration at half of the fitted maximal effect.

SMILES	Potency (CP191)	Potency (CP192)	Potency (CP194)	Potency (CP201)	Potency (CP203)	Potency (CP211)	Potency (CP215)	Potency (CP217)	Potency (CP237)	Potency (CP238)
Nc1ccn([C@@H]2CS[C@H](CO)O2)c(=O)n1	inactive	inactive	inactive	inactive	inactive	inactive	inactive	inactive	inactive	inactive
C[C@H]1C[C@@H]2[C@@H]([C@@H](O)C[C@@]3(C)[C@H]2CC[C@]3(O)C(=O)CO)[C@@]2(C)C=CC(=O)C=C12	inactive	inactive	inactive	inactive	inactive	inactive	inactive	inactive	inactive	inactive
CN1c2cc(O)c(N=NC(N)=O)cc2CC1S(=O)(=O)O (stereo not drawn)	inactive	inactive	inactive	inactive	inactive	inactive	inactive	inactive	inactive	inactive
COc1cc(C(=O)NS(=O)(=O)c2ccccc2C)ccc1Cc1cn(C)c2ccc(NC(=O)OC3CCCC3)cc12	inactive	inactive	–	inactive	–	–	–	–	inactive	inactive
CC[C@H]1CN2CCc3cc(OC)c(OC)cc3[C@H]2C[C@@H]1C[C@@H]1NCCc2cc(OC)c(OC)cc21	–	0.536 µM (active)	0.601 µM (active)	0.675 µM (active)	0.379 µM (active)	0.675 µM (active)	0.536 µM (active)	0.708 µM (active)	0.126 µM (active)	0.316 µM (active)
Nc1ccn([C@@H]2O[C@H](CO)[C@H](O)C2(F)F)c(=O)n1	1.41 µM (active)	6.01 µM (active)	6.75 µM (active)	2.13 µM (active)	2.69 µM (active)	2.39 µM (active)	6.01 µM (active)	4.47 µM (active)	3.55 µM (active)	3.98 µM (active)
CC(C)(C)NC(=O)[C@H]1CN(Cc2cccnc2)CCN1C[C@@H](O)C[C@@H](Cc1ccccc1)C(=O)N[C@H]1c2ccccc2C[C@H]1O	8.91 µM (active)	10.7 µM (active)	15.1 µM (active)	16.9 µM (active)	–	–	15.1 µM (active)	11.2 µM (active)	8.91 µM (active)	–
O=C(O)CO.[NH2-].[NH2-].[Pt+2]	inactive	inactive	inactive	inactive	inactive	inactive	inactive	inactive	inactive	inactive
CC1(C)O[C@@H]2C[C@@H]3[C@H]4C[C@@H](F)C5=CC(=O)C=C[C@]5(C)[C@@]4(F)[C@@H](O)C[C@]3(C)[C@]2(C(=O)CO)O1	inactive	–	15.1 µM (active)	–	–	–	–	inactive	inactive	inactive
COC(=O)C[C@](O)(CCCC(C)(C)O)C(=O)O[C@@H]1C(OC)=C[C@]23CCCN2CCc2cc4c(cc2[C@H]13)OCO4	0.0282 µM (active)	0.0269 µM (active)	0.0379 µM (active)	0.0426 µM (active)	0.0338 µM (active)	0.0301 µM (active)	0.0338 µM (active)	0.0316 µM (active)	0.0158 µM (active)	0.0282 µM (active)
O=c1[nH]c(=O)n(C2CCCO2)cc1F (stereo not drawn)	inactive	inactive	inactive	inactive	inactive	inactive	–	inactive	inactive	inactive
COc1c(N2C[C@@H]3CCCN[C@H]3C2)c(F)cc2c(=O)c(C(=O)O)cn(C3CC3)c12	inactive	inactive	inactive	inactive	inactive	inactive	inactive	inactive	–	inactive
CCC1=C[C@@H]2CN(C1)Cc1c([nH]c3ccccc13)[C@@](C(=O)OC)(c1cc3c(cc1OC)N(C)[C@@H]1[C@@](O)(C(=O)OC)[C@H](OC(C)=O)[C@]4(CC)C=CCN5CC[C@]31[C@@H]54)C2	3.98 µM (active)	4.26 µM (active)	3.38 µM (active)	4.78 µM (active)	3.01 µM (active)	3.38 µM (active)	2.13 µM (active)	2.51 µM (active)	3.98 µM (active)	2.82 µM (active)
COC(=O)C1=C(C)NC(C)=C(C(=O)OCCN2CCN(C(c3ccccc3)c3ccccc3)CC2)C1c1cccc([N+](=O)[O-])c1 (stereo not drawn)	3.16 µM (active)	4.78 µM (active)	5.36 µM (active)	7.57 µM (active)	3.79 µM (active)	3.79 µM (active)	3.38 µM (active)	3.16 µM (active)	3.16 µM (active)	2.51 µM (active)
Nc1ccc(S(=O)(=O)Nc2ncccn2)cc1	inactive	inactive	inactive	inactive	inactive	inactive	–	inactive	inactive	inactive
CC=CC1=C(C(=O)O)N2C(=O)[C@H](NC(=O)[C@H](N)c3ccc(O)cc3)[C@@H]2SC1	inactive	inactive	inactive	inactive	inactive	inactive	inactive	inactive	inactive	inactive
